{
  "source": "PubChem BioAssay AID743318",
  "about": "(Broad Institute, 2014)",
  "note": "Results with a measured potency or affinity are listed apart. Activity calls are given as the source filed them.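 Rule for the calls: active = cytotoxic signal drop whose half-maximal concentration is at most twice the top valid dose; inconclusive = flat drop between 30% and 70%, or poor fit; inactive = the rest.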",
  "data": [
    {"assay": "A549 cell cytotoxicity, dose response, cytotoxicity control, plate reader, dry powder, set 7 (AID 743318)", "conditions": "A549 viability, CellTiter-Glo ATP luminescence, 72 h; series mostly up to 26 µM", "values": [
      {"smiles": "CC(C)(C)c1ccccc1OCCn1c(=S)[nH]c2ccccc21", "outcome": "inactive"},
      {"smiles": "Cc1ccc(OCCn2c(SCCO)nc3ccccc32)c(C(C)C)c1", "outcome": "inactive"},
      {"smiles": "S=c1[nH]c2cc(Cl)ccc2n1CCOc1ccccc1", "outcome": "inactive"},
      {"smiles": "CSc1nc2ccccc2n1CCOc1cc(C)ccc1C(C)C", "outcome": "inactive"}
    ]}
  ]
}
